Bioassay records as filed in PubChem.
Epigenetic reg: Quantitative High-Throughput Screen for Regulators of Epigenetic Control. 0.2% of 280,000 active. AID 1865, 2009. murine LDR cells, GFP reporter derepression, 30 h. Potency, µM (top dose mostly 53.9 µM), inactives show top-dose GFP activation, most hits filed as activators; further: potency means the concentration at half of the fitted maximal effect; % of control where 0% means no effect; nearly all actives have a fitted effect of over 60% in size
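Murine LDR cells bearing a silenced CMV-driven GFP reporter were exposed to compound for 30 h at 37 C. After PBS washes, GFP-positive cells (20-120 um objects) counted by laser-scanning microplate cytometry.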
PINK1 modulator: A Quantitative High throughput Screen to Identify Chemical Modulators of PINK1 Expression; 0.2% of 410,000 active; PINK1 immunofluorescence, high-content cytometry, 24 h; Potency, µM (highest dose often 76.6 µM), without a hit: top-dose activation (PINK1 increase), usual class: activators; active means well fitted activation curve with a large enough effect; inconclusive means small, poorly fitted or top-dose-only effect; cell line not stated here; further: potency means the concentration at half of the fitted maximal effect; % of control where 0% means no effect; nearly all actives have a fitted effect of over 65% in size
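Stable cell line treated 24 h with compounds at 5 concentrations (CCCP controls), then fixed and immunostained for PINK1 plus nuclear and cell stains; PINK1 immunofluorescence quantified by laser-scanning microplate cytometry.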
PKM2 activator: qHTS Assay for Activators of Human Muscle isoform 2 Pyruvate Kinase; Pyruvate kinase PKM (Homo sapiens), P14618; purified PKM2, Kinase-Glo ATP luminescence, activation; response scale: 0% is enzyme alone, no compound; Potency, µM (top dose mostly 57.5 µM), inactives show at the highest dose activation, usual class: activators; 0.34% of 260,000 active; further: potency means the concentration at half of the fitted maximal effect; on the % scale 0 is the no-effect control and ±100 the full control effect; nearly all actives have a fitted effect of over 55% in size
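Kinase-Glo luminescence reports ATP generated from ADP (0.1 mM) and PEP (0.5 mM) by purified hPK-M2 after 1 h at room temperature, pH 7.2 imidazole buffer; intermediate enzyme activity allows detecting inhibitors and activators.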
B2AR arrestin: qHTS assay of beta-arrestin-biased ligands of beta2-adrenergic receptor; Beta-2 adrenergic receptor (Homo sapiens), P07550; 0.02% of 330,000 active; beta-arrestin recruitment to beta2AR, cell-based reporter; Potency, µM (doses to about 46.1 µM), for the others: top-dose activation, actives largely listed as activators;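 further: potency means the concentration at half of the fitted maximal effect; 0% = DMSO controls and full agonism = EC100 isoproterenol or metaproterenol; nearly all actives have a fitted effect of over 65% in size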
Target sequence (P07550 whole entry, looked up): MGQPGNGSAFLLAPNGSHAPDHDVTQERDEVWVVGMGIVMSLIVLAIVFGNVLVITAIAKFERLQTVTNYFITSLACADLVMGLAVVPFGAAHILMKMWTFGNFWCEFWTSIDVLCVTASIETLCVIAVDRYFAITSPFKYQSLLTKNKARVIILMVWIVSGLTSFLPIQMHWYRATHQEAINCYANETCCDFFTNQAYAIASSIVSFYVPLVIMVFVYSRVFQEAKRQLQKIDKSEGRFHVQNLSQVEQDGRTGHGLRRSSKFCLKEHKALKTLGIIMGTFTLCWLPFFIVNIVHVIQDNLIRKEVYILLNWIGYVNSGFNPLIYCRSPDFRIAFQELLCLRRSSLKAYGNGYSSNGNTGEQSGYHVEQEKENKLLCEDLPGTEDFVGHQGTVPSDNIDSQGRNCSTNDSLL
IL-2 act: qHTS of IL-2 Activators | IL-2 activation reporter assay, cell-based qHTS; stimulated with anti-CD3/CD4/CD28 beads; in transgenic mouse T cells | activation, % (series mostly up to about 46 µM) | 0.065% of 360,000 active; in the data active means activation above about 50%; inconclusive means mostly about 30% to 49%; further: 0% is about no effect
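Using fluorescent plate cytometry, EGFP and DsRed are detected in transgenic mouse T cells stimulated 18 h at 37 degrees C with antibody-coated beads after 60 min compound pretreatment.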
Numbers without * were called inactive; ? = inconclusive; · = not tested or not shown; [ ] = dose if it differs, or a comment. Most compounds without a hit are left out; they make up all but 0.58% or so of the library. Unless noted, the call rests on the fitted dose curve; in most records, active means well fitted curve in the direction sought with a large enough effect; inconclusive means small, poorly fitted or top-dose-only effect, or another doubt; inactive means no such curve, though single readings can be large; an effect the other way counts as inactive or inconclusive.

SMILES	Epigenetic reg	PINK1 modulator	PKM2 activator	B2AR arrestin	IL-2 act
O=C(CSc1nnc(-c2cccnc2)s1)Nc1cccc(C(=O)O)c1	1%	2%	-13%	-1%	0
O=C(NC(NC(=S)Nc1c(Cl)cccc1Cl)C(Cl)(Cl)Cl)c1cccc([N+](=O)[O-])c1 (centres undefined)	-2%	28µM*	-7%	0%	-1
CCCCCCSc1ccc(-c2nc3cc(C)ccn3c2NC2CCCCC2)cc1	·	18µM*	·	0%	-4
Cc1cccnc1-c1cccc2c1OC(CNC(=O)C(=O)c1ccccc1)C2 (centres undefined)	·	1%	·	·	·
Cc1cc(=O)[nH]c(SCC(=O)Nc2ccc(F)cc2)c1C#N	0%	13%	-4%	0%	0
O=C(Nc1ccc(Cl)cc1)C1CCN(S(=O)(=O)c2ccc(Br)s2)CC1	10%	18µM*	·	·	·
COc1cccc(-c2nc3cc(SC)ccc3cc2CN(C(=O)c2csc(C)n2)C2CC2)c1	·	1%	·	·	·
COc1ccccc1-n1cc(C(=O)NCCN2Cc3ccccc3OC(c3ccsc3)C2)cn1 (centres undefined)	·	1%	·	·	·
C#Cc1cccc(C(=O)NCc2nc(-c3ccccc3NC(=O)C3CCCO3)oc2C)c1 (centres undefined)	·	1%	·	·	·
COc1ccccc1C1CN(CCNC(=O)c2cnsn2)Cc2ccccc2O1 (centres undefined)	·	1%	·	·	·
Cn1c2ccc(F)cc2c2nnc(SCC(=O)Nc3cccc(O)c3)nc21	·	5%	0.32µM*	4%	1
O=S(=O)(Nc1nccs1)c1ccc(NS(=O)(=O)c2cccs2)cc1	-1%	-2%	4.5µM*	0%	-1
COc1cc(NC(=O)CSc2nnc3c(n2)[nH]c2ccc(OC)cc23)cc(OC)c1	·	3%	·	·	·
CCN1CCS/C1=C\C=C\C1=[N+](CC)CCS1	1%	14µM*	1%	0%	3
Cc1oc(-c2ccccc2NC(=O)c2ccccc2)nc1CNC(=O)c1cccc(-n2cccn2)c1	·	4%	·	·	·
CC(C)(C)c1nc2cc(Cl)c([N+](=O)[O-])cc2o1	-5%	14µM*	3%	0%	0
CC(=O)Nc1sc(N/N=C\c2ccc(O)cc2)nc1-c1cccs1	3%	1%	22µM*	0%	0
CC(NC(=O)c1cc(F)ccc1F)c1nnc2n1CCN(Cc1ccco1)CC2 (centres undefined)	·	1%	·	·	·
Cn1cc(-c2ccccc2C(N)=O)c(=O)c2cc(Cl)ccc21	0%	1%	7%	-1%	-1
C/C(=N\Nc1ncnc2sc(C)c(C)c12)c1ccccn1	·	12%	·	3%	122*
Cc1ccccc1NS(=O)(=O)c1cc2c(cc1C)NC(=O)CO2	·	1%	5.6µM*	-1%	-1
CCc1cccc(NS(=O)(=O)c2ccc3c(c2)CCC(=O)N3)c1	-1%	2%	2.8µM*	-1%	1
O=C(NCCc1nnc2n1CCN(Cc1ccsc1)CC2)c1ccc(F)cc1	·	1%	·	·	·
COc1cc(/C=C/C(=O)OCC(=O)Nc2ccc(C)cc2[N+](=O)[O-])ccc1O	0%	6%	18µM*	0%	0
CCOC(=O)c1ccc(NC(=O)Cn2nc(SC)c(S(=O)(=O)c3ccc(Cl)cc3)c2N)cc1	-2%	18µM*	·	·	·
OC1(c2cccnc2)CCN(Cc2ccc3c(c2)CN(Cc2cc(F)ccc2F)CCO3)CC1	·	-1%	·	·	·
Cc1cc2c(cc1C)NC(CC(=O)Nc1cccc(Cl)c1)C(=O)N2 (centres undefined)	-1%	1%	·	·	·
CCCN1C(=O)/C(=C/c2ccc(C)o2)SC1=Nc1ccc(OCC)cc1	0%	?	13µM*	0%	0
Cc1cc(C)n2cc(CSc3nnnn3-c3ccc(Cl)cc3)nc2n1	0%	-2%	16µM*	0%	-4
